Drawing on PubChem BioAssay, this text covers composite z-score and z-score for 15 molecules.

Assay [1] concerns PRMT1 (protein arginine N-methyltransferase 1). In words: PRMT1 binders on small-molecule microarrays, primary screen, biochemical, small-molecule microarray, 635 nm fluorescence (AID 1088).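 Note: binding of Prmt1 protein to compounds spotted on small-molecule microarray slides.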 Conditions: small-molecule microarray binding, higher = more signal.
Assay [2] can be described thus: yeast growth modulation, basal conditions, primary screen, YJM789 clinical isolate, OD600, 24 h (AID 1089).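 Note: growth of clinical yeast isolate S. cerevisiae YJM 789 seeded 1000 cells per well; test concentration not given here.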 Conditions: S. cerevisiae YJM789 growth, higher = more signal, called active from +8 up or from −8 down.
A short description of assay [3]: fission yeast growth modulation, primary screen, strain 972, OD600, 24 h, no modulator (AID 1090).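 Note: basal condition with compound alone and no growth modifier present; test concentration not given here.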 Conditions: S. pombe 972 growth, higher = more signal, called active from +8 up or from −8 down.
A short description of assay [4]: S. cerevisiae growth modulation with rapamycin, primary screen, strain BY4716, OD600, 96 h (AID 1091). Note: test concentration not given here. Conditions: higher = more signal, called active from +8 up or from −8 down.
Assay [5] has as its target Torsin-1A-interacting protein 2 (Homo sapiens) (UniProt Q8NFQ8). In words: LULL1 binders on small-molecule microarray, primary screen, cell lysate, human LULL1 lysate, 635/667 nm fluorescence (AID 1092).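 Note: probe is lysate of COS7 cells overexpressing human LULL1; score merges per-feature 667 nm fluorescence with signal-to-noise.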 Conditions: hLULL1 lysate binding, 635 nm fluorescence, higher = more signal.
Assay [6] can be described thus: E. coli growth modulation, two-sided OD650, primary screen, E. coli filamentation project, strain DRC41, 24 h (AID 1093).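 Note: MC1000 strain lacking acrAB efflux and sulA so SOS filamentation is blocked; test concentration not given here.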 Conditions: OD650, 24 h, higher = more signal, called active from +8 up or from −8 down.
Assay [7] is described as follows: small-molecule microarray binders of probe aLefty2, primary screen, biochemical, biotinylated probe, 635/667 nm fluorescence (AID 1094).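 Note: score merges spot fluorescence near 667 nm with spot signal-to-noise ratio.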 Particulars: higher = more signal.
The subject of assay [8] is Noggin (protein binding on small-molecule microarray). Nature of the assay: Noggin binders on small-molecule microarray, primary screen, biochemical, 635/667 nm fluorescence (AID 1095).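 Note: score merges 667 nm feature fluorescence with signal to noise over triplicate slides.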 Conditions: 635 nm fluorescence, higher = more signal.
Assay [9] deals with Neurogenic locus notch homolog protein 3 (Homo sapiens) (UniProt Q9UM47). In words: NOTCH3 binders on small-molecule microarray, primary screen, biochemical, 635/667 nm fluorescence (AID 1096). Conditions: NOTCH3 binding, 635 nm fluorescence, higher = more signal.
Chain of Neurogenic locus notch homolog protein 3 (Homo sapiens) (Q9UM47 whole entry, looked up): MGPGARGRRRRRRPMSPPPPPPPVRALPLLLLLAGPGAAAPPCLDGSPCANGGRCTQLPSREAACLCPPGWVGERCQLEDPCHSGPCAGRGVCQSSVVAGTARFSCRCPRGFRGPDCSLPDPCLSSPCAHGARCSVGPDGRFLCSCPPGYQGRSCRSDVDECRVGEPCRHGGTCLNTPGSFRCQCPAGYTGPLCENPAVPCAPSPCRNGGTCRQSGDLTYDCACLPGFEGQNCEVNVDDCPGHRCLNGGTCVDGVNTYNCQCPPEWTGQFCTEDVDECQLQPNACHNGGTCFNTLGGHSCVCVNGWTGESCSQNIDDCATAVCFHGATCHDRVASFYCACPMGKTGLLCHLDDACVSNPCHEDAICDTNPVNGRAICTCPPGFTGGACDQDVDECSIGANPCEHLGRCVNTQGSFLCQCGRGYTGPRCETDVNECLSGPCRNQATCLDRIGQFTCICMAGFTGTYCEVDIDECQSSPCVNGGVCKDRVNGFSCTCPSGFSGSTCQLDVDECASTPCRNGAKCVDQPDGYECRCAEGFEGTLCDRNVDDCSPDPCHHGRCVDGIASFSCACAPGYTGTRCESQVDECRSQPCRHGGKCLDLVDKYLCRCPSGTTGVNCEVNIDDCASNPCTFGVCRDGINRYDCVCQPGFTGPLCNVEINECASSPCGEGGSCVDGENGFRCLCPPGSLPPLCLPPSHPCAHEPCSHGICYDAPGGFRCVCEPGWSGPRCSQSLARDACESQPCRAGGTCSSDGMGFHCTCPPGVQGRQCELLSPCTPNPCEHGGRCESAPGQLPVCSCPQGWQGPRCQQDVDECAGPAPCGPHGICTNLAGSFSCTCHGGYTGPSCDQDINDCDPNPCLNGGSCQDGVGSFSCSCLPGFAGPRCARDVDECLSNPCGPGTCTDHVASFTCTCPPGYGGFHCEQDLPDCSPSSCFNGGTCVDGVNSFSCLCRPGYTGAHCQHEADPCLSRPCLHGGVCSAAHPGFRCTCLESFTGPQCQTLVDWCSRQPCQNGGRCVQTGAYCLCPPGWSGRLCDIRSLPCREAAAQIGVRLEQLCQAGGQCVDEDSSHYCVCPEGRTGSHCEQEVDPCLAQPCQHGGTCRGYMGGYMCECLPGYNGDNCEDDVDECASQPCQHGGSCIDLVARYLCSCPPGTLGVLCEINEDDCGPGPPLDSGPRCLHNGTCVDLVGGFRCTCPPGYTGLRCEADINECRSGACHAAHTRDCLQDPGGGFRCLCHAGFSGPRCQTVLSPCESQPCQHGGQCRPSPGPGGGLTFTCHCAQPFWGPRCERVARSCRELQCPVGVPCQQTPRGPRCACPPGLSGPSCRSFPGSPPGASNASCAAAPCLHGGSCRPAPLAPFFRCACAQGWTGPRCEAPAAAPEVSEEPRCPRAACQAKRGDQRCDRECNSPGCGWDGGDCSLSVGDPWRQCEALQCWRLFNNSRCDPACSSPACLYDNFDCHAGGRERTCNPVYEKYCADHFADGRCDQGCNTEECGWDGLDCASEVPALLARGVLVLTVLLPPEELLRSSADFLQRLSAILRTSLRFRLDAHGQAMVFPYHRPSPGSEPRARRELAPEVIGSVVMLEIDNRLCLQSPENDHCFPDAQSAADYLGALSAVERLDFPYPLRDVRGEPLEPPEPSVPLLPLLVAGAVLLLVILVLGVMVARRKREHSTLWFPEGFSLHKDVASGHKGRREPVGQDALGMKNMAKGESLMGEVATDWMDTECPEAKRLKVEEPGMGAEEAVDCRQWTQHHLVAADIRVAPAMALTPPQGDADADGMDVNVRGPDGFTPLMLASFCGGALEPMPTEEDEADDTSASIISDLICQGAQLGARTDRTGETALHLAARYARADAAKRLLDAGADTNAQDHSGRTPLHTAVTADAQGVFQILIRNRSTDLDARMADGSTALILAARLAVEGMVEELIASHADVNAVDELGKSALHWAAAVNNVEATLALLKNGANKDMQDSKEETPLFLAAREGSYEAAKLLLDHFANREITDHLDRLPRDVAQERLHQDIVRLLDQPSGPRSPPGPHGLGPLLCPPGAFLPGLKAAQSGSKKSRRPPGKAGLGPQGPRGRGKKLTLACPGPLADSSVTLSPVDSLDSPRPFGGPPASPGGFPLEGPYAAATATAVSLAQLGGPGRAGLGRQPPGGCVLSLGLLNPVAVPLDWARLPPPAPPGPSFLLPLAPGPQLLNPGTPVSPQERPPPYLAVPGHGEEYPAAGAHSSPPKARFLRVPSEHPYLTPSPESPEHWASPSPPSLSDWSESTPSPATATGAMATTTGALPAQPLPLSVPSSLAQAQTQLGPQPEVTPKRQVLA
A short description of assay [10]: small-molecule microarray binders of probe aEGFR, primary screen, biochemical, biotinylated probe, 635/667 nm fluorescence (AID 1097).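 Note: probe is a biotinylated anti-EGFR antibody binding compounds printed on slides; score combines fluorescence near 667 nm and signal to noise of each spot.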 Conditions: higher = more signal.

Calls of active or inactive are those of the source.

Chain of Torsin-1A-interacting protein 2 (Homo sapiens) (Q8NFQ8 whole entry, looked up): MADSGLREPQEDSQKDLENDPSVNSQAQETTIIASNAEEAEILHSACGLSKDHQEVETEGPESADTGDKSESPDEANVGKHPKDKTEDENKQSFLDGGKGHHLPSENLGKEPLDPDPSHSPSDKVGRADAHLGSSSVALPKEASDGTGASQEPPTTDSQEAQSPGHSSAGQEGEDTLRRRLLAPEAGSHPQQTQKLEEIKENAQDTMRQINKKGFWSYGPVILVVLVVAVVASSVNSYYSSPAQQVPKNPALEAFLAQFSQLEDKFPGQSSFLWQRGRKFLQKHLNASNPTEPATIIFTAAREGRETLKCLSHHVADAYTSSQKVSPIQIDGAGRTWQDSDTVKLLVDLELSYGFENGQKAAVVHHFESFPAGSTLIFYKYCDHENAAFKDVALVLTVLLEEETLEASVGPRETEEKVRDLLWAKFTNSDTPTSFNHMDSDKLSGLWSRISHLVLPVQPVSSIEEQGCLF

With `CCOC(=O)C1=CC[C@@H](c2ccccc2)N(S(=O)(=O)c2ccc(C)cc2)[C@H]1c1ccc(CC)cc1`, the composite z-score is 1.27 in assay [1]; 2.02 in [5]; 0.05 in assay [7]; -0.503 in assay [8]; 0.716 in assay [9]; 0.279 in [10]. Also, the z-score in [2] is 0.891 (inactive); in [3] it was 1.94 (inactive); in assay [4], 2.17 (inactive); in [6] it was -0.315 (inactive).

`CCOC(=O)C1=C[C@@H](C(C)C)N(S(=O)(=O)c2ccc(C)cc2)[C@H]1c1ccccc1F`: the composite z-score in [1] amounted to 1.58; in assay [5] it was 2.8; in assay [7], 0.142; in [8] it was 0.351; in assay [9], 1.06; in [10] it was 0.0353. Besides, the z-score was -0.413 (inactive) in [2], 1.51 (inactive) in [3], 7.3 (inactive) in assay [4] and -0.816 (inactive) in [6].

`[N-]=[N+]=NCc1ccccc1[C@H]1OC(c2ccc(OCCCO)cc2)=N[C@@]1(Cc1ccccc1)C(=O)N1CCCCC1`: the composite z-score in [1] is 1.55; in assay [5], 3.33; in assay [7], 0.0004; in assay [8] it was 1.37; in assay [9] it was 1.13; in assay [10] it was 0.038. For the same molecule, the z-score in [2] was -1.88 (inactive); in assay [3], -0.575 (inactive); in assay [4] it was 1.32 (inactive); in assay [6] it was 1.56 (inactive).

`C=C(/C(=C/C[C@H](OC(=O)c1ccncc1)c1ccc(OCCO)cc1)c1cc(C(=O)OC)ccc1OC)C(C)C`: the composite z-score in assay [1] was 1.03; in assay [5], 1.73; in assay [7], -0.072; in assay [8] it was 0.609; in assay [9], 0.381; in [10], 0.122. Further, the z-score in assay [2] was 0.236 (inactive); in assay [3], -1.26 (inactive); in assay [4], -0.359 (inactive); in assay [6] it was 1.09 (inactive).

Turning to `O=C(NCc1ccccc1)[C@@H]1c2ccccc2C(=O)N(C2Cc3ccccc3C2)[C@H]1c1ccc(CO)cc1`, the composite z-score was determined as 1.56 in assay [1]; 2.03 in assay [5]; 0.126 in assay [7]; 0.149 in assay [8]; 1.03 in [9]; 0.194 in [10]. For the same molecule, the z-score is 0.106 (inactive) in [2], 0.287 (inactive) in [3], 0.644 (inactive) in assay [4] and -0.874 (inactive) in [6].

`C=CCOC(=O)[C@H]1[C@@H]2C(=O)O[C@@H](c3ccccc3)[C@@H](c3ccccc3)N2[C@@H](c2ccc(OCCOC(=O)[C@H]3C[C@H]4C(=O)N[C@@H](CCCCN(C)C)C(=O)N4[C@H]3c3cccc(OCCO)c3)cc2)[C@]12C(=O)Nc1ccc(I)cc12`: the composite z-score in [1] was 1.54; in assay [5], 2.84; in assay [7] it was -0.129; in assay [8], 1.67; in assay [9], 1.06; in assay [10], -0.15. Moreover, the z-score in assay [2] is 1.71 (inactive); in assay [3] it was -1.05 (inactive); in assay [4], 1.71 (inactive); in [6] it was -1.36 (inactive).

As to `COC(=O)c1c(CC[C@@H](CO)NC(=O)NCCc2c[nH]c3ccccc23)oc(C(=O)Cc2ccccc2)c1C(=O)OC`, the composite z-score in assay [1] is 0.578; in [5] it was 1.53; in [7], -0.117; in assay [8], 0.145; in assay [9] it was 0.316; in assay [10], -0.126. Moreover, the z-score in [2] was 0.433 (inactive); in assay [3] it was 0.215 (inactive); in [4], -1.62 (inactive); in assay [6], 0.528 (inactive).

As for `CC[C@@H]1C=C(C(=O)O)[C@H](c2ccc(C)cc2)N1S(=O)(=O)c1ccc(C)cc1`, the composite z-score is 0.805 in assay [1]; 2.9 in assay [5]; -0.0654 in [7]; 0.634 in assay [8]; 0.939 in assay [9]; -0.0557 in assay [10]. Moreover, the z-score in assay [2] was -1.23 (inactive); in assay [3] it was 0.992 (inactive); in [4], -0.564 (inactive); in assay [6] it was -0.552 (inactive).

`COC(=O)C[C@H]1O[C@@H](CCc2ccccc2)[C@@H](C)[C@@H]1[Si](C)(C)c1ccc(OC)cc1`: the composite z-score was -0.604 in assay [1]; -0.722 in [5]; -0.253 in [7]; -0.263 in assay [8]; -0.311 in assay [9]; -0.206 in [10]. Besides, the z-score is 0.425 (inactive) in assay [2], -0.412 (inactive) in assay [3], 0.797 (inactive) in assay [4] and -0.67 (inactive) in assay [6].

Consider `COC(=O)c1c(CC[C@@H](CO)NC(=O)N[C@@H](Cc2ccccc2)Cn2cc(-c3ccccn3)nn2)oc(C(=O)N2CCOCC2)c1C(=O)OC`, for which the composite z-score in [1] was 0.278; in [5], 0.843; in assay [7] it was -0.124; in assay [8], 0.227; in [9], 0.495; in assay [10], -0.183. Besides, the z-score is 0.503 (inactive) in [2], 0.82 (inactive) in assay [3], -0.593 (inactive) in [4] and -0.613 (inactive) in assay [6].

Turning to `O=c1cccc(-c2ccccc2Cl)o1`, the composite z-score in assay [1] was 0.023; in assay [5], 0.551; in assay [7] it was -0.127; in assay [8], 0.466; in assay [9] it was -0.691; in assay [10], -0.139. Moreover, the z-score in assay [2] is -0.871 (inactive); in [3], -0.463 (inactive); in [4] it was 2.12 (inactive); in [6] it was -0.252 (inactive).

Turning to `CC1CC/C=C\[C@H]2OC34C=CCN(Cc5ccccc5)C(=O)[C@H]3N(C(C)CO)C(=O)[C@@H]4C2C(=O)O1` (stereo not given in full), the composite z-score in assay [1] was -0.938; in assay [5], 0.44; in assay [7], -0.092; in [8] it was 0.392; in assay [9], 0.158; in assay [10], -0.0916. The z-score is -0.875 (inactive) in assay [2], -1.48 (inactive) in assay [3], -0.577 (inactive) in [4] and 0.524 (inactive) in assay [6].

With `N#Cc1ccc(C(O)C2C=CC3C(=O)N(c4ccccc4)C(=O)C3N2Nc2ccccc2F)cc1` (stereo not given), the composite z-score is 0.713 in assay [1]; 2.93 in assay [5]; -0.113 in [7]; 0.339 in assay [8]; 0.972 in assay [9]; 0.0262 in assay [10]. Moreover, the z-score in assay [2] was -0.413 (inactive); in assay [3], 0.135 (inactive); in [4] it was -0.851 (inactive); in assay [6], 0.246 (inactive).

With `CCCNC(=O)[C@@]1(Sc2ccc(C)cc2)CC(=O)N(Cc2ccccc2C(F)(F)F)[C@@H]1c1ccc(CO)cc1I`, the composite z-score was 1.53 in assay [1]; 2.19 in assay [5]; -0.0125 in assay [7]; 0.932 in assay [8]; 0.958 in assay [9]; -0.0435 in assay [10]. The z-score in assay [2] was -0.36 (inactive); in assay [3], -2.45 (inactive); in [4] it was 0.283 (inactive); in assay [6], -1.57 (inactive).

Regarding `CCCCN1CC=CC23O[C@@H]4/C=C\CCCOC(=O)C4[C@H]2C(=O)N(CCCO)[C@@H]3C1=O` (stereo not given in full), the composite z-score in [1] was 1.27; in assay [5], 2.86; in [7], -0.212; in assay [8] it was -0.991; in assay [9], -0.1; in assay [10], -0.324. The z-score in assay [2] is -1.15 (inactive); in assay [3] it was -1.04 (inactive); in [4], -0.513 (inactive); in [6], 0.0383 (inactive).
